B2AR arrestin: qHTS assay of beta-arrestin-biased ligands of beta2-adrenergic receptor | Beta-2 adrenergic receptor (Homo sapiens), P07550 | beta-arrestin recruitment to beta2AR, cell-based reporter | Potency, µM (highest dose often 46.1 µM), usual class: activators | 0.02% of 330,000 active; active = well fitted activation curve with a large enough effect; inconclusive = small, poorly fitted or top-dose-only effect; also: nearly all actives have a fitted effect of over 65% in size
TSHR antagonist: Antagonists of the Thyroid Stimulating Hormone Receptor: HTS campaign; TSHR-expressing cells, TSH-stimulated cAMP HTRF, 2 h; stronger effect = lower value; activity change, negative = inhibition, % at 11.5 µM; 0.2% of 330,000 active;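 active = activity change below a set negative limit, meaning inhibition stronger than a set level, cut at about -70% in these data; inconclusive = activity change between two set negative limits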
Target sequence (P16473 whole entry, looked up): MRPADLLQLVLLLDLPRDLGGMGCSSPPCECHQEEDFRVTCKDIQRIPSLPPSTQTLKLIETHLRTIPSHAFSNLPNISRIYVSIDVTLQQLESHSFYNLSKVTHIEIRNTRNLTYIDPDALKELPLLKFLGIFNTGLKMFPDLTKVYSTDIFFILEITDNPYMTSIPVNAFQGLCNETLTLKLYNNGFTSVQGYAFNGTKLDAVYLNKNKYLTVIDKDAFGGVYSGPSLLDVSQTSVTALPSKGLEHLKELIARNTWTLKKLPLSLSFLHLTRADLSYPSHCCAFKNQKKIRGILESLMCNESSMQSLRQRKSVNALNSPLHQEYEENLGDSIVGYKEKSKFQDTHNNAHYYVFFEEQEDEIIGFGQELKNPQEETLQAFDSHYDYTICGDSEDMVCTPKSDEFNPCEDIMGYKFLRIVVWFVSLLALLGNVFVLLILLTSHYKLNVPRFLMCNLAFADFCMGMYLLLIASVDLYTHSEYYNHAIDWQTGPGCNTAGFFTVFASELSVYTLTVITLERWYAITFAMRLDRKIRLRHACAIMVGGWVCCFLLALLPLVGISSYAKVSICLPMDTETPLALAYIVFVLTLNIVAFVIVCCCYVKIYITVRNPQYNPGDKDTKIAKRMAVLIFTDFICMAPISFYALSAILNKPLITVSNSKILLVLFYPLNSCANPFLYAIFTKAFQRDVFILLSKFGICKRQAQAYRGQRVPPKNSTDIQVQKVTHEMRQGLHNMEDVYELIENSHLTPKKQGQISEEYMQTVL
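Antagonism was scored as loss of TSH-driven cAMP in TSHR cells, stimulated with 4nM TSH (EC80) for 2 hours at 37 deg C and detected by homogeneous HTRF competition immunoassay.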
D3 ag: qHTS of D3 Dopamine Receptor Agonist: qHTS; max activation, %; 0.58% of 410,000 active; D(3) dopamine receptor (Homo sapiens), P35462; D3R DiscoveRx beta-arrestin cells, luminescence, 90 min; in the data active = max activation above about 30%
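Cells at 1500/well, incubated overnight, then treated with pinned compounds (dopamine as control) for 90 min at 37 degrees C. DiscoveRx reagent added for 30 - 60 minutes at room temperature; luminescence read.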
DRD3 antagonist: qHTS of D3 Dopamine Receptor Antagonist: qHTS; max response, negative = inhibition, %; D3R cells, DiscoveRx beta-arrestin luminescence, antagonist mode; stronger effect = lower value; AID 652054, 2013; 2.5% of 360,000 active; in the data active = max response below about -50%; inconclusive = no clear call, values can overlap the other calls
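Cells plated overnight at 1500 cells/well, then exposed to library compounds with dopamine controls for 90 minutes at 37 degrees C. DiscoveRx reagent added for 30–60 minutes at room temperature; luminescence read, quantitative HTS format.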
Hits are given with their value; - = inactive; ? = inconclusive; . = no result given; + = active, no number; ! = not active in a repeat. An excerpt weighted towards active compounds, which were near 2.9% of everything screened.

SMILES	B2AR arrestin	TSHR antagonist	D3 ag	DRD3 antagonist
Cc1ccc(N2CC(NC(=O)C3CCCC3)CC2=O)cc1C (centres undefined)	.	.	-	.
CN(CCOc1ccc(Cl)cc1)Cc1cccc(S(=O)(=O)N(C)C)c1	-	-	47.4	-
Cc1ccc(SCCN2CCN(CCc3ccccc3)CCC2=O)cc1	-	-	-	-59.3
CCOC(=O)CS(=O)(=O)c1nc(-c2ccccc2)cc(C(F)(F)F)n1	-	?	-	-68.6
COc1ccccc1NC(=O)N1CCC(CN2CCc3ccccc3C2)CC1	.	.	-	.
CCC1Oc2ccc(C)cc2N(CC(=O)NCCCN2CCCC2)C1=O (centres undefined)	-	-	-	-68
Oc1ccc(CCNc2c3ccccc3nc3ccccc23)cc1O	-	-	124.0	-
O=[N+]([O-])c1ccc(S(=O)(=O)c2cccc(C(F)(F)F)c2)nc1	.	.	-	-126
CCOc1cc2[nH]c(=O)n(CCCC(=O)N3CCN(c4cccc(Cl)c4)CC3)c(=O)c2cc1OCC	.	.	-	.
COc1ccc(-c2noc(-c3ccc(NCc4ccco4)c([N+](=O)[O-])c3)n2)cc1OC	.	.	-	.
CCn1c(/C=C/c2c(C)n(CC)c3ccccc23)nc2ccccc2c1=O	-	-	35	-
COc1ccc(OC)c(S(=O)(=O)N2CCN(c3ccccc3)CC2)c1	-	-	-	-
OC(COc1ccccc1)CN1CCN(c2ccccc2)CC1 (centres undefined)	.	.	-	-70.9
Cc1nc(N2CCN(Cc3ccc4c(c3)OCO4)CC2)nc2c1C(=O)CC(c1ccco1)C2 (centres undefined)	-	-	-	-72.5
O=C(CCc1nc2cccnc2n1Cc1ccccc1)NCc1cccc(Cl)c1	.	.	-	.
COc1ccc(Cl)cc1C(=O)C1CCCN(Cc2cnc(N3CCOCC3)s2)C1 (centres undefined)	-	-	-	-79
O=C(CCN1C(=O)c2ccccc2C1=O)N1CCCCCC1	-	-	-	-51
CCCN(CCC)c1nn2c(=O)c(C(=O)NCc3cccc(OC)c3)cnc2s1	.	.	-	.
COc1ccc2[nH]c(=O)c(C(c3nnnn3C3CCCC3)N3CCN(Cc4ccc5c(c4)OCO5)CC3)cc2c1 (centres undefined)	-	-	-	-53.8
Cc1ccc(S(=O)(=O)NNc2nc3ccccc3nc2C(F)(F)F)cc1	-	-	-	-54.5
CCOc1ccccc1NC(=O)Cn1c(=O)n(Cc2cccs2)c(=O)c2cccnc21	.	.	-	.
CCCCCOC(=O)c1ccc(OC(=O)c2cncc(Br)c2)cc1	-	-	-	-73.9
Cn1nc([N+](=O)[O-])c(C(C#N)c2ccccn2)c(Cl)c1=O (centres undefined)	-	-	-	?
O=S(=O)(c1ccccc1)c1nc(-c2ccc(Cl)cc2)oc1NCCCN1CCOCC1	-	-	-	?
COc1cccc(/C=N/n2c(N)nc3ccccc32)c1OC	-	-	30	-
SMILES	B2AR arrestin	TSHR antagonist	D3 ag	DRD3 antagonist
CC(C)(C)CC(C)(C)NC(=S)NC1CCN(Cc2ccccc2)CC1	-	-	-	?
O=C(NCc1ccc2c(c1)CCN2C(=O)c1ccccc1)Nc1cccc(C(F)(F)F)c1	.	.	-	.
O=[N+]([O-])c1ccc(NC2CCN(Cc3ccccc3)CC2)c([N+](=O)[O-])c1	-	-	-	-62
CC(=O)c1ccc(OC(C)C)c(CSc2nc(O)cc(=O)[nH]2)c1	-	-	-	-103.2
Cc1ccc(NC(=O)CSc2nc3ccc(NC(=O)c4ccco4)cc3s2)c(C)c1	.	.	-	.
O=c1c2c3c(sc2n(CCN2CCOCC2)c(=O)n1Cc1ccco1)CCCCC3	-	-	-	-
O=C(Nc1ccccc1)c1ccc(Cl)c(S(=O)(=O)Nc2ccccc2)c1	.	.	-	.
COc1ccc(-c2ccoc2)cc1[C@H]1[C@H]2C=CC[C@@H](C)[C@@H]2C(=O)N1Cc1ccccc1	-	-	-	-56
O=c1c2cc3c(cc2n(Cc2cccc(F)c2)c(=O)n1Cc1nc(-c2ccccc2)no1)OCO3	.	.	-	.
Cc1ccccc1CN1C(=O)c2ccccc2Sc2ccc(C(=O)NCCc3ccccc3)cc21	.	.	-	.
CCOc1cc(C2C(C(=O)c3ccccc3)=C(C(=O)OC)Nc3nnnn32)ccc1O (centres undefined)	-	-	-	-55
Cc1cccc(OCCNc2cc(N3CCN(CCO)CC3)ccc2[N+](=O)[O-])c1	-	-	-	-57.7
O=[N+]([O-])c1c(Nc2ccccc2O)cc(Cl)c2nonc12	-	-77	-	-140
COc1ccccc1N1CCN(Cc2nc(-c3ccc(F)cc3)oc2C)CC1	-	-	-	-115
Cc1ccc(Cl)cc1NC(=O)Cn1c(=O)oc2cc(S(=O)(=O)N3CCCC3)ccc21	.	.	-	.
CCOc1cccc(CNCCNC(=O)c2nonc2N)c1	-	-	-	-50
O=C(c1ccc(F)cc1)N1CCN(Cc2ccccc2)CC1	-	-	-	?
Cc1cc(OCc2cc(C(=O)N(C)C(C)c3ccccn3)no2)cc(C)c1Cl (centres undefined)	-	-97.8	-	-
Cc1ccc(CNC(=O)C(=O)NCC(c2ccc3c(c2)OCO3)N2CCOCC2)cc1 (centres undefined)	.	.	-	.
CN/C(=C/[N+](=O)[O-])NCCSCc1csc(CN(C)C)n1	.	.	-	-
CCN(CC)CCNC(=O)c1ccc2nc(CCc3ccccc3)oc2c1	.	.	-	.
CC(=O)Nc1ccc(NC(=O)c2cnn(-c3ccccc3)c2C2CCN(C(=O)OC(C)(C)C)CC2)cc1	.	.	-	.
C[C@]12CCC(=O)CC1CCC1C2CC[C@@]2(C)C1CC[C@@]21CCO1 (some centres undefined)	-	-	-	-
O=C(Nc1ccc(F)cc1)Nc1nnc(-c2ccncc2)s1	-	-	-	-
COC(=O)C1=C(C(=O)OC)[C@@H]2N(C)c3ccc(OC)cc3[C@@]23C[C@@H](C(=O)OC)N(C(=O)C2CCC2)C3=N1	-	-	-	-
SMILES	B2AR arrestin	TSHR antagonist	D3 ag	DRD3 antagonist
COc1ccc(CCNc2nc(-c3ccc(OC)c(OC)c3)cc(C(F)(F)F)n2)cc1OC	.	.	38	.
CC(C)C(O)(C#CCN1CCCC1)c1ccccc1 (centres undefined)	-	-	-	-
CCN(CC)S(=O)(=O)c1cccc(C(=O)Nc2nc3cc4c(cc3s2)OCCO4)c1	-	-78	-	-
O=C(CN1C(=O)c2cccnc2Oc2ccc(Cl)cc21)N1CCOCC1	-	-	-	-
CCCNC(=O)c1nnsc1S(=O)c1ccc(Cl)cc1 (centres undefined)	-	-	-	-78
COc1cc(NC(=O)c2cc(-c3cccnc3)nc3ccc(Br)cc23)cc(OC)c1	-	-	35.9	-
COc1ccc(CNS(=O)(=O)c2ccc(C3CNC(=O)C3)cc2)cc1 (centres undefined)	-	-	-	-142.0
CC(=O)Nc1ccc(C(=O)CSc2cc(C)c3cccc(C)c3n2)cc1	-	-	41.3	-
COC(=O)N/N=C/c1cn(Cc2ccc(F)cc2)c2ccccc12	-	-	-	-

Compound activity as filed in PubChem.
